The list is not random: actives were taken first. Their share in the collection is about 12%.
BAZ2B inh – BAZ2B (human) inhibition. Potency, µM (top dose mostly 114 µM), hits mostly inhibitors. 360,000 tested, 4.4% active. Q9UIF8. AlphaScreen BAZ2B-H3K14Ac peptide displacement; further: nearly all actives have a fitted effect of over 60% in size
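Multi-concentration screen (max 110 uM) measuring displacement of acetylated histone H3 peptide from BAZ2B by AlphaScreen, using 50 nM protein, 50 nM peptide and 10 ug/mL streptavidin donor plus Ni-chelate acceptor beads.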
G9a block – G9a (human) methyltransferase inhibition | G9a H3K9 monomethylation, AlphaScreen, 2 h | AID 504332 | 350,000 tested, 8.8% active | Q96KQ7 | Potency, µM (series often up to 102 µM), actives largely listed as inhibitors; further: nearly all actives have a fitted effect of over 75% in size
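Step 1: enzyme (final 20 nM) with compound, 15 min RT. Step 2: substrate peptide 500 nM and SAM 20 uM, 2 h RT. Step 3: anti-H3K9me1 antibody and AlphaScreen beads, 10 min, then plate read.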
PLK1 PBD block – blocks phosphopeptide binding to human PLK1 polo-box domain; P53350; Plk1 PBD binding of FITC phosphopeptide, fluorescence polarization; Potency, µM, most hits filed as inhibitors; 360,000 tested, 2.8% active; AID 720504; further: series mostly up to about 57 µM; nearly all actives have a fitted effect of over 65% in size
Sfp inh – Sfp phosphopantetheinyl transferase inhibition | Q9F4F7 | Biochemical Sfp PPTase activity, qHTS | Potency, µM, most hits filed as inhibitors | 310,000 tested, 3.5% active | AID 1490;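 further: the enzyme is Sfp with the accession as filed and its product quenches rhodamine fluorescence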
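After 15 min at room temperature with compound, 15 nM Sfp received 5 uM rhodamine-CoA plus 12.5 uM BHQ-2-ybbR (50 mM Hepes pH 7.6, 10 mM MgCl2). Rate came from the fluorescence difference over 30 min, ex 525/em 598 nm.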
HP1b chromo inh – inhibitors of HP1-beta chromodomain binding to methylated histone tails | P83916 | AlphaScreen HP1-beta / biotin-H3K9me3 peptide binding | Potency, µM (titrated, usually from 114 µM), hits mostly inhibitors | 390,000 tested, 0.56% active | AID 540317; further: nearly all actives have a fitted effect of over 70% in size
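AlphaScreen: HP1-beta (50 nM) preformed 30 min with biotin-H3(1-18)K9me3 peptide (50 nM) in PBS pH 7.4, 0.01% Tween-20. Compound added for 30 min at RT, then streptavidin donor/nickel chelate acceptor beads (10 ug/mL) for 30 min.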
JMJD2A Tudor – blocks the human JMJD2A Tudor domain; O75164; AlphaScreen JMJD2A-Tudor / H3K4me3 peptide binding; Potency, µM (doses to about 114 µM), hits mostly inhibitors; 390,000 tested, 4.4% active; AID 504339; further: nearly all actives have a fitted effect of over 50% in size
A number is an active result; [ ] = another dose, or the depositor's remark. The call rests on the fitted dose curve; in most records, active means well fitted curve in the direction sought with a large enough effect; inconclusive means small, poorly fitted or top-dose-only effect, or another doubt; inactive means no such curve, though single readings can be large; an effect the other way counts as inactive or inconclusive.

How did Cc1ccccc1/C=N/n1c(-c2cc(-c3ccccc3)n[nH]2)n[nH]c1=S do in these assays?
BAZ2B inh: inactive; G9a block: inconclusive; PLK1 PBD block: inactive; Sfp inh: 56µM; HP1b chromo inh: inactive; JMJD2A Tudor: inconclusive

How did COc1ccc(-c2nc(C)ncc2-c2ccccc2)c(O)c1 do in these assays?
BAZ2B inh: inactive; G9a block: inactive; PLK1 PBD block: inactive; Sfp inh: inactive; HP1b chromo inh: inactive; JMJD2A Tudor: inactive

What do the screens show for `COc1ccc(/C=C/C(=O)OCC(=O)NCCc2ccccc2)c(OC)c1`?
PLK1 PBD block: inactive; HP1b chromo inh: inactive; JMJD2A Tudor: inactive

What do the screens show for `Oc1ccc(N=Nc2ccc3ccccc3c2)cc1`?
BAZ2B inh: 32µM; G9a block: inactive[0.501 µM]; PLK1 PBD block: inactive; Sfp inh: inactive; HP1b chromo inh: inconclusive; JMJD2A Tudor: 45µM

How did Fc1cccc(CCN2CCNC[C@@H]2CC2CCCCC2)c1 do in these assays?
BAZ2B inh: inconclusive; G9a block: inactive[0.501 µM]; PLK1 PBD block: inactive; HP1b chromo inh: inactive; JMJD2A Tudor: inactive

Results for Cc1ccc(S(=O)(=O)N/N=C/c2cc([N+](=O)[O-])ccc2O)cc1[N+](=O)[O-] ?
BAZ2B inh: inconclusive; G9a block: 50µM; PLK1 PBD block: inactive; Sfp inh: inconclusive; HP1b chromo inh: inactive; JMJD2A Tudor: inconclusive

What do the screens show for `O=C(Oc1ccc(N(C(=O)c2ccncc2)S(=O)(=O)c2ccc(F)cc2)cc1)c1ccncc1`?
BAZ2B inh: inactive; G9a block: 45µM; PLK1 PBD block: inconclusive; Sfp inh: inactive; HP1b chromo inh: inactive; JMJD2A Tudor: inactive

Results for COc1ccc(CCNC(=O)C(=O)NCC(c2ccco2)S(=O)(=O)c2ccc(F)cc2)cc1 (stereo not given) ?
BAZ2B inh: inactive; G9a block: inactive; HP1b chromo inh: inactive; JMJD2A Tudor: inactive

What do the screens show for `Cc1ccc(NC(=O)Cn2nc(-c3ccc(Cl)cc3)c3ccccc3c2=O)cc1`?
BAZ2B inh: inactive; G9a block: inactive; HP1b chromo inh: inactive; JMJD2A Tudor: inactive

How did O=C1C(=O)c2ccccc2C(O)=C1c1cccc([N+](=O)[O-])c1 do in these assays?
BAZ2B inh: inconclusive; G9a block: 56µM; PLK1 PBD block: 27µM; Sfp inh: inactive; HP1b chromo inh: inconclusive; JMJD2A Tudor: inactive

How did COC(=O)c1ccccc1NC(=O)c1nc(S(=O)(=O)Cc2ccccc2)ncc1Cl do in these assays?
BAZ2B inh: inactive; G9a block: inactive; PLK1 PBD block: inconclusive; Sfp inh: inactive; HP1b chromo inh: inactive; JMJD2A Tudor: inactive

What do the screens show for `CCCCOC(=O)c1ccc(NC(=O)c2cc3c(=O)n4cccc(C)c4nc3s2)cc1`?
BAZ2B inh: inactive; G9a block: inactive; HP1b chromo inh: inactive; JMJD2A Tudor: inactive

Results for CCOC(=O)c1c(NC(=O)Nc2ccccc2)sc(C)c1C ?
BAZ2B inh: inactive; G9a block: 39.8µM; PLK1 PBD block: inconclusive; Sfp inh: inactive; HP1b chromo inh: inactive; JMJD2A Tudor: inactive

Results for COc1ccc(CC(=O)Nc2cccc(-c3ccc4nnc(C)n4n3)c2)cc1OC ?
BAZ2B inh: inactive; G9a block: inactive; PLK1 PBD block: inactive; Sfp inh: inactive; HP1b chromo inh: inactive; JMJD2A Tudor: inactive

How did C=CCn1c(SCC(=O)NC2CCS(=O)(=O)C2)nc2sc(CC)cc2c1=O (stereo not given) do in these assays?
BAZ2B inh: inactive; G9a block: inactive; PLK1 PBD block: inactive; Sfp inh: inactive; HP1b chromo inh: inactive; JMJD2A Tudor: inactive

What do the screens show for `O=C(CCn1cnc2ccccc2c1=O)NCc1ccccc1Cl`?
BAZ2B inh: inactive; G9a block: inactive; HP1b chromo inh: inactive; JMJD2A Tudor: inactive

Results for Cc1c(Cl)cccc1NC(=S)NNc1ncc(C(F)(F)F)cc1Cl ?
BAZ2B inh: inactive; G9a block: 71µM; PLK1 PBD block: inactive; Sfp inh: inactive; HP1b chromo inh: inactive; JMJD2A Tudor: inactive

How did CSc1nc(NCCCN(C)C)c2c3c(sc2n1)CN(C)CC3 do in these assays?
BAZ2B inh: inactive; G9a block: 50µM; Sfp inh: inactive

From PubChem BioAssay
